The record followed here is PubChem BioAssay.

The structures appear in SMILES notation. Activity calls are given as the source filed them. Unless noted, the rule behind the calls is not given here.

The subject of assay [1] is Wnt5a (protein binding on small-molecule microarray). The assay can be described thus: small molecules binding Wnt5a protein – biophysical, small-molecule microarray, 635/667 nm fluorescence, primary screen (AID 1142).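 Note: fluorescence read at 667 nm with signal to noise per printed feature.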 The settings on record: 635 nm fluorescence, higher = more signal.
Assay [2] can be described thus: ATP-based viability of Huh7 replicon cells – cell-based, CellTiter-Glo luminescence, basal, 48 h, cytotoxicity control for HCV replication inhibitor project, primary screen (AID 1143).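 Note: Huh7 hepatoma cells carrying a hepatitis C replication reporter with no stimulus; test concentration not given here.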 The note with it: higher = more signal, called active from +8 up or from −8 down.
Assay [3] can be described thus: Pseudomonas biofilm growth suppression – PAO1 strain, BacTiter-Glo luminescence, LB-PBS, primary screen (AID 1144). The note with it: P. aeruginosa PAO1 biofilm, 12 h, higher = more signal.
The nature of assay [4]: basal CRE-LacZ reporter activity in PC12 – cell-based, unstimulated, primary screen (AID 1145). The note with it: no forskolin, luminescence, 4.5 h, higher = more signal, called active from +8 up or from −8 down.
A short description of assay [5]: forskolin-driven CRE-LacZ activity in PC12 – cell-based, CRE-LacZ reporter, forskolin-stimulated, primary screen (AID 1146).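 Note: PC12 cells with 6xCRE LacZ reporter stimulated by forskolin 10 µM; beta-galactosidase reporter signal reflecting CREB driven transcription.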 The note with it: luminescence, 4.5 h, higher = more signal, called active from +8 up or from −8 down.
The target in assay [6] is Streptavidin (Streptomyces avidinii) (UniProt P22629). The assay can be described thus: compounds binding control protein streptavidin – biophysical, small-molecule microarray, 635/667 nm fluorescence, artefact control for SMM compound annotation, primary screen (AID 1147).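 Note: signal reflects streptavidin binding to arrayed compounds as a control protein.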 The settings on record: higher = more signal.
Assay [7] is described as follows: probe aInhba binding on compound microarray – biochemical, small-molecule microarray, 635/667 nm fluorescence, primary screen (AID 1148).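 Note: score merges 667nm spot fluorescence with signal-to-noise for antibody binding to printed compounds.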 The note with it: higher = more signal.
Assay [8] deals with Torsin-1A (Homo sapiens) (UniProt O14656). Briefly: TOR1A wild-type binding on microarray – cell lysate, small-molecule microarray, lysate, 635/667 nm, primary screen (AID 1149). The note with it: COS7 hTOR1A-WT lysate, 635 nm fluorescence, higher = more signal.
For assay [9] the target is unchanged. The assay can be described thus: torsin A mutant lysate binding on microarrays – cell lysate, small-molecule microarray, COS7 lysate, 635/667 nm fluorescence, primary screen (AID 1150).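 Note: score pools 667 nm emission and signal to noise measuring lysate protein binding.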 The settings on record: COS7 hTOR1A mutant lysate, 635 nm fluorescence, higher = more signal.
The test system of assay [10] is Sonic hedgehog protein (Shh). Briefly: Sonic hedgehog microarray binding compounds – biochemical, small-molecule microarray, 635/667 nm fluorescence, primary screen (AID 1151).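 Note: Shh protein binding to compounds spotted on small-molecule microarray slides; score combines spot fluorescence intensity with signal-to-noise across triplicate slides.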 The settings on record: 635 nm fluorescence, higher = more signal.
The nature of assay [11]: optical density shifts of acrAB sulA E. coli – strain DRC41, OD650, 48 h, E. coli filamentation inducer project, primary screen (AID 1152).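 Note: E. coli MC1000 strain DRC41 lacking acrAB efflux pump and sulA.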 The settings on record: higher = more signal, called active from +8 up or from −8 down.
A short description of assay [12]: probe aLefty1 binding on compound microarray – biochemical, small-molecule microarray, 635/667 nm fluorescence, primary screen (AID 1153).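 Note: score merges spot fluorescence with signal-to-noise ratio from the scanned slide images.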 The settings on record: higher = more signal.
Assay [13] can be described thus: plasmodial surface anion channel blockers, osmotic lysis – cell-based, P. falciparum Indochina, OD700, 1 h, primary screen (AID 1154). The settings on record: P. falciparum Indochina infected RBC osmotic lysis, higher = more signal, called active from +8 up or from −8 down.
Assay [14] can be described thus: plasmodial surface anion channel blockers, osmotic lysis – cell-based, P. falciparum Indochina, OD700, 2 h, primary screen (AID 1155).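 Note: lysis reports solute entry through the parasite surface anion channel PSAC.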 The note with it: P. falciparum Indochina infected erythrocytes, higher = more signal, called active from +8 up or from −8 down.
Assay [15] in a line: changes in parasitized red cell lysis, either direction – P. falciparum Indochina, OD700, 3 h, PSAC antagonist project, primary screen (AID 1156). The note with it: P. falciparum-infected erythrocytes, osmotic lysis, higher = more signal, called active from +8 up or from −8 down.
Assay [16] can be described thus: plasmodial surface anion channel blockers, osmotic lysis – cell-based, P. falciparum Indochina, OD700, 18 h, primary screen (AID 1157). The note with it: P. falciparum Indochina infected erythrocytes, osmotic lysis OD700, 18 h; higher = more signal, called active from +8 up or from −8 down.
Assay [17] is described as follows: S6 kinase pathway phospho-S6 level changes – cell-based, A549, cytoblot, luminescence, serum-stimulated, primary screen (AID 1158).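 Note: serum-stimulated A549 lung adenocarcinoma cells; signal is phosphorylated S6 detected by cytoblot immunostaining with HRP secondary.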 The settings on record: 5 h, higher = more signal.
Assay [18] concerns the target NADPH oxidase 2 (Homo sapiens) (UniProt P04839). The assay can be described thus: compounds shifting NOX2 Amplex Red fluorescence – cell-based, HEK293-NOX2, PMA-stimulated, NOX inhibitor project, primary screen (AID 1159). Note: test concentration not given here. The note with it: 45 min, higher = more signal, called active from +8 up or from −8 down.
Assay [19] deals with NADPH oxidase 4 (Homo sapiens) (UniProt Q9NPH5). Briefly: compounds shifting NOX4 Amplex Red fluorescence – cell-based, HEK293-NOX4, tetracycline-induced, NOX inhibitor project, primary screen (AID 1160). The note with it: HEK293-NOX4, Amplex Red H2O2 fluorescence, 45 min; higher = more signal, called active from +8 up or from −8 down.
The target of assay [20] is NADPH oxidase 5 (Homo sapiens) (UniProt Q96PH1). Briefly: compounds shifting NOX5 Amplex Red fluorescence – cell-based, HEK293-NOX5, NOX inhibitor project, primary screen (AID 1161). The settings on record: HEK293-NOX5, ionomycin, 45 min, higher = more signal.
Sequence of NADPH oxidase 5 (Homo sapiens) (Q96PH1 whole entry, looked up): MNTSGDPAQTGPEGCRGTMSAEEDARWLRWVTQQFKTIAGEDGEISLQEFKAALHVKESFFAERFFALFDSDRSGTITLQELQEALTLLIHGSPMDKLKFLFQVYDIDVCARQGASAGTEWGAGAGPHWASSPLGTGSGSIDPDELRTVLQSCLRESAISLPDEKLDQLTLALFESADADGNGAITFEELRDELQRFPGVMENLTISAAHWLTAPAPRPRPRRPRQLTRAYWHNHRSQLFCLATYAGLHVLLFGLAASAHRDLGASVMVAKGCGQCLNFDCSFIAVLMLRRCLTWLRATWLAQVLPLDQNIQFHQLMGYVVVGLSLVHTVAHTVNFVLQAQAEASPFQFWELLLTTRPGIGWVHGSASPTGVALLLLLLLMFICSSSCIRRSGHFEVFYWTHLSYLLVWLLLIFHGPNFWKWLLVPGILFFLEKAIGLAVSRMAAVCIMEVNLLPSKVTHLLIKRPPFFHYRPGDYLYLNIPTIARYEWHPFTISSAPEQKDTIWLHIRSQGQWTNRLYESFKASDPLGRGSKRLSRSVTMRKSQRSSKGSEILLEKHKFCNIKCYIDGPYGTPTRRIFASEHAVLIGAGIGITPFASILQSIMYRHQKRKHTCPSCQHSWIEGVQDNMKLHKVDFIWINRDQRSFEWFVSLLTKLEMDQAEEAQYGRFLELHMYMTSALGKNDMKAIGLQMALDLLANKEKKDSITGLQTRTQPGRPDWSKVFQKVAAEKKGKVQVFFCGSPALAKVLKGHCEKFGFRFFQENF

Sequence of Streptavidin (Streptomyces avidinii) (P22629 whole entry, looked up): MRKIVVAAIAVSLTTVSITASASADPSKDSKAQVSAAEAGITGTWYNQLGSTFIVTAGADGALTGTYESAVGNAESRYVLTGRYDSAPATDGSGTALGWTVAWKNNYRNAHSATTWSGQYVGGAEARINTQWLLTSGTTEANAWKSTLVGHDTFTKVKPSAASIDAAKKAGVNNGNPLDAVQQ
Sequence of NADPH oxidase 2 (Homo sapiens) (P04839 whole entry, looked up): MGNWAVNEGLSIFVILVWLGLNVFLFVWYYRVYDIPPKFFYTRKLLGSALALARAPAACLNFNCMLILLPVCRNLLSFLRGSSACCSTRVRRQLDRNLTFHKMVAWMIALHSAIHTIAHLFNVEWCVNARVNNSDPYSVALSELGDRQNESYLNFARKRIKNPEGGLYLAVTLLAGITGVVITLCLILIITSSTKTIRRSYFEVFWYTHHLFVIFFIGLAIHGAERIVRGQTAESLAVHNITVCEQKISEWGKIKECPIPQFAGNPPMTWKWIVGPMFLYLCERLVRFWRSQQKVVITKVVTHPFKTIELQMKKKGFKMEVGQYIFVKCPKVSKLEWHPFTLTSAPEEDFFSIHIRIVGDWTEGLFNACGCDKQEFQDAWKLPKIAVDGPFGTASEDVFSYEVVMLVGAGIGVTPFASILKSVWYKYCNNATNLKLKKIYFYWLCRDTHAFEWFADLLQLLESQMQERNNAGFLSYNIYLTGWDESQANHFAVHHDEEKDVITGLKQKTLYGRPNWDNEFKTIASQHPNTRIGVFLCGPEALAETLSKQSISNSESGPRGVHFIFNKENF
Sequence of NADPH oxidase 4 (Homo sapiens) (Q9NPH5 whole entry, looked up): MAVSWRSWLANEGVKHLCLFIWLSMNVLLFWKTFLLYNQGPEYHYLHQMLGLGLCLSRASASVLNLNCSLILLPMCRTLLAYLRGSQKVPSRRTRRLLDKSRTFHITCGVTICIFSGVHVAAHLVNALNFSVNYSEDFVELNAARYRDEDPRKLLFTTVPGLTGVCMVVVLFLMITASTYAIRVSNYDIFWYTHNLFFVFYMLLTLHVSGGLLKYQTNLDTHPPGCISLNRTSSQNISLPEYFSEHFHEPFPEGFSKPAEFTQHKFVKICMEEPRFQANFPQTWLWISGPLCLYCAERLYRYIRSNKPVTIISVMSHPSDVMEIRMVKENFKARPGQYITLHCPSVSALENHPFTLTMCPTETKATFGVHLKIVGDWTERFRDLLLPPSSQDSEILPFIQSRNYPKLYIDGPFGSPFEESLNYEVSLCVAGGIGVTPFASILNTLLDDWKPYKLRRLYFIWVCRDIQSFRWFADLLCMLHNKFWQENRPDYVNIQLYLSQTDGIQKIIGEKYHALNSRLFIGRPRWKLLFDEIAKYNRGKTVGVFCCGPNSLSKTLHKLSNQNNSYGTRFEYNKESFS
Sequence of Torsin-1A (Homo sapiens) (O14656 whole entry, looked up): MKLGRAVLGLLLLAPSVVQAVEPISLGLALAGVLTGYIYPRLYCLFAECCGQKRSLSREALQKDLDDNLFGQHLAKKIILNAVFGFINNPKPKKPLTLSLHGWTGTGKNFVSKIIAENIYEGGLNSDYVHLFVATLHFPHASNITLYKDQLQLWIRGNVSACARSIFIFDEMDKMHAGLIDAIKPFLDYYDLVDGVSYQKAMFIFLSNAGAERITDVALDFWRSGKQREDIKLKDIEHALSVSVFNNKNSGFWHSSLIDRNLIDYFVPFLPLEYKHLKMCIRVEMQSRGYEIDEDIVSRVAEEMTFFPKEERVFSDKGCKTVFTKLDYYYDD

Turning to `COCCOC(=O)N1C(=O)[C@@]2(c3cc(C#CCC(C(=O)OC)C(=O)OC)ccc31)[C@H](C(=O)N1CCCCCCC1)[C@H]1C(=O)O[C@H](c3ccccc3)[C@H](c3ccccc3)N1[C@@H]2c1ccccc1OCCO`, the composite z-score in [1] turned out to be 1.21; in assay [6] it was 2.68; in assay [7], 1.91; in assay [8] it was 1.27; in assay [9], 1.23; in assay [10], 2.06. The molecule further had a composite z-score in assay [12] of 2.72. Further, the z-score in assay [2] is -5.66 (inactive); in assay [3] it was -0.728 (inactive); in assay [4], -0.475 (inactive); in [5], -0.981 (inactive); in [11], 0.822 (inactive); in [13], 2.04 (inactive). Besides, the z-score was -0.228 (inactive) in assay [14]; 0.489 (inactive) in [15]; -1.21 (inactive) in [16]; 2.14 in [17]; -0.817 (inactive) in assay [18]; -0.194 (inactive) in assay [19]. For the same molecule, in assay [20], the z-score is -1.87.

As to `CCCC=C(CCC)[C@@H](NC(=O)c1ccccc1)c1ccc(C(=O)OC)cc1`, the composite z-score is 0.675 in [1]; -0.0576 in assay [6]; 0.326 in assay [7]; 0.615 in [8]; 0.546 in assay [9]; 0.293 in [10]. This molecule registered a composite z-score in assay [12] of 1.29. Further, the z-score in assay [2] was -4.41 (inactive); in assay [3], -0.947 (inactive); in assay [4] it was -0.379 (inactive); in assay [5] it was 0.0425 (inactive); in assay [11], 0.119 (inactive); in assay [13], -0.072 (inactive). Further, the z-score is 0.502 (inactive) in assay [14]; -0.0759 (inactive) in assay [15]; -0.289 (inactive) in assay [16]; 3.85 in assay [17]; -3.83 (inactive) in assay [18]; -3.23 (inactive) in assay [19]. In [20], the z-score is -1.45.

Turning to `COc1ccc(C#Cc2ccc3c(c2)[C@]2(C(=O)N3)[C@H](c3ccc(OCCO)cc3)N3[C@H](c4ccccc4)[C@H](c4ccccc4)OC(=O)[C@H]3[C@@H]2C(=O)O)cc1`, the composite z-score in assay [1] is 0.57; in assay [6] it was -0.105; in assay [7] it was 0.927; in [8], 0.546; in assay [9], 1.2; in assay [10], 1.89. This molecule came in with a composite z-score in [12] of 1.4. For the same molecule, the z-score is -5.01 (inactive) in [2]; -2.48 (inactive) in [3]; -0.0515 (inactive) in [4]; 3.52 (inactive) in assay [5]; 2.24 (inactive) in assay [11]; -1.39 (inactive) in assay [13]. The z-score in assay [14] was -2.59 (inactive); in [15] it was -6.7 (inactive); in assay [16], -2.58 (inactive); in assay [17], 1.6; in [18] it was -0.922 (inactive); in assay [19], -1.55 (inactive). Moreover, the z-score in assay [20] was -2.5.

With `COc1ccccc1CN1C(=O)c2ccccc2[C@@H](C(=O)NCCCN(C)C)[C@@H]1c1ccc(CO)cc1`, the composite z-score in [1] is 0.0968; in assay [6] it was -0.523; in assay [7], 0.0028; in assay [8], -0.236; in [9], -0.0195; in assay [10], -0.0791. In [12], this molecule showed a composite z-score of -0.552. Besides, the z-score in assay [2] was -2.77 (inactive); in assay [3] it was -1.58 (inactive); in [4], 0.531 (inactive); in assay [5], -0.744 (inactive); in assay [11] it was 1.21 (inactive); in assay [13], 2.02 (inactive). The z-score is -0.141 (inactive) in assay [14]; 0.445 (inactive) in [15]; -0.583 (inactive) in assay [16]; 0.506 in assay [17]; 0.676 (inactive) in assay [18]; -0.436 (inactive) in [19]. The z-score in assay [20] was -2.04.

As to `CCCCN1CC=CC23O[C@@H]4C=CCOC(=O)[C@@H]4[C@H]2C(=O)N(C(CO)C(C)C)[C@@H]3C1=O` (stereo not given in full), the composite z-score in [1] was -0.0661; in [6], -0.507; in assay [7], -0.34; in assay [8] it was -0.241; in assay [9] it was -0.436; in [10], 0.605. The same molecule displayed a composite z-score in assay [12] of -0.0697. In addition, the z-score was 0.233 (inactive) in assay [2]; 0.946 (inactive) in [3]; 0.463 (inactive) in assay [4]; 0.547 (inactive) in assay [5]; -0.62 (inactive) in assay [11]; 1.16 (inactive) in assay [13]. For the same molecule, the z-score in [14] is 0.574 (inactive); in [15] it was 1.06 (inactive); in [16], 0.407 (inactive); in assay [17], -0.272; in [18], 0.835 (inactive); in assay [19], 0.17 (inactive). Besides, the z-score in assay [20] stood at 1.88.

In the case of `CCN(CC)c1ccc(N2CC=CC34O[C@@H]5C=CCOC(=O)[C@@H]5[C@H]3C(=O)N(CCCO)[C@@H]4C2=O)cc1` (stereo not given in full), the composite z-score in assay [1] is -0.121; in [6], -1.39; in [7], -0.128; in assay [8], 0.0507; in [9], 2.46; in assay [10] it was -0.0981. Moreover, the composite z-score in [12] worked out at 0.027. Further, the z-score was -2.34 (inactive) in [2]; -0.527 (inactive) in [3]; -0.228 (inactive) in assay [4]; -0.905 (inactive) in assay [5]; 1.33 (inactive) in assay [11]; 0.246 (inactive) in [13]. The z-score in assay [14] was -0.655 (inactive); in assay [15], 0.649 (inactive); in assay [16], -1.36 (inactive); in assay [17], 4.3; in assay [18], -0.0266 (inactive); in assay [19], -0.497 (inactive). Moreover, the z-score in assay [20] was found to be 0.785.

Turning to `Cc1ccc(F)cc1S(=O)(=O)N[C@@H]1CCN(Cc2ccc3c(c2)OCO3)C1`, the composite z-score in [1] was -0.212; in assay [6], -0.194; in [7], -0.128; in [8], 0.241; in assay [9], 0.0733; in [10], -0.0547. For the same molecule, the composite z-score in assay [12] is -0.0984. Further, the z-score in assay [2] is -1.51 (inactive); in assay [3], -0.455 (inactive); in assay [4] it was 1.22 (inactive); in assay [5], -0.714 (inactive); in assay [11], -3.25 (inactive); in assay [13] it was 1.36 (inactive). Moreover, the z-score was 0.491 (inactive) in assay [14]; 0.076 (inactive) in [15]; 0.329 (inactive) in assay [16]; -0.0688 in assay [17]; -0.438 (inactive) in assay [18]; -0.228 (inactive) in assay [19]. The z-score in assay [20] was -0.687.

Consider `C=CCN1C(=O)[C@]2(O[C@H](CCO)[C@@H]([Si](C)(C)c3ccc(OC)cc3)[C@@H]2C)c2ccccc21`, for which the composite z-score in [1] is -0.381; in assay [6], -0.652; in assay [7], -0.209; in [8], -0.958; in [9] it was -0.0259; in assay [10], -1.12. Also, in assay [12], the composite z-score is -0.33. Further, the z-score in [2] is -8 (inactive); in assay [3], -0.566 (inactive); in assay [4] it was 19.5 (active); in assay [5] it was -3.3 (inactive); in [11], -1.95 (inactive); in [13], 11.9 (active). Also, the z-score was 2.43 (inactive) in [14]; -2.63 (inactive) in [15]; 1.19 (inactive) in assay [16]; -0.613 in [17]; -0.536 (inactive) in assay [18]; -0.0158 (inactive) in [19]. In assay [20], the z-score is -1.23.
